Experimental data as given in PubChem BioAssay (Tox21).
Inconclusive results are not listed. Calls of active or inactive are those of the source. Calls come from the whole dose curve; as a rule, active = well fitted activation curve with a large enough effect in the signal ratio in the repeat runs, with a control signal flat (not every such curve was filed as active); inconclusive = weak or mixed curves; inactive = flat fitted curve, though single readings scatter; the % refers to the signal ratio.

experiment: qHTS assay for small molecule activators of the heat shock response signaling pathway (AID 743210); details: HeLa HSE-bla reporter, beta-lactamase ratio, 5 h; series mostly up to 62.6 µM;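 note: HeLa cells with beta-lactamase reporter driven by heat shock elements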
Procedure, shortened: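 Following overnight attachment, HSE-bla HeLa cells received test compounds for 5 h at 37 C; beta-lactamase activity was then detected via FRET substrate fluorescence.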

Row | Compound | outcome
1 | NCCCNCCCN | inactive
2 | CCOC(=O)[C@]1(c2ccccc2)Oc2ccccc2[C@@H]1N | inactive
3 | CN1C[C@H](CNC(=O)OCc2ccccc2)C[C@@H]2c3cccc4c3c(cn4C)C[C@H]21 | inactive
4 | COC1=CC(=O)O[C@@H](CCc2ccccc2)C1 | inactive
5 | CCCCc1c(C)nc(NCC)nc1OS(=O)(=O)N(C)C | inactive
6 | C=CC(=O)OCC(C)O (stereo not drawn) | inactive
7 | C=CC(=O)NCNC(=O)C=C | inactive
8 | Clc1ccc(C2(Cn3cncn3)CC(Br)CO2)c(Cl)c1 (stereo not drawn) | inactive
9 | CC1Sc2c(C(=O)O)c(=O)c3cc(F)c(N4CCNCC4)cc3n21 (stereo not drawn) | inactive
10 | CC(=O)c1cc2c(cc1C)C(C)(C)C(C)CC2(C)C (stereo not drawn) | inactive
11 | C=C(C#N)CCC#N | inactive
12 | N#Cc1cc(I)c(O)c(I)c1 | inactive
13 | CCO[C@H]1O[C@@H]2OC3(C)CC[C@H]4[C@H](C)CC[C@@H]([C@H]1C)[C@@]24OO3 | inactive
14 | C[C@@H]1CC[C@H]2[C@@H](C)C(=O)O[C@@H]3O[C@@]4(C)CC[C@@H]1[C@]32OO4 | inactive
15 | COP(=S)(OC)Oc1ccc([N+](=O)[O-])cc1Cl | inactive
16 | O=C(Nc1ccccc1)Nc1ccnc(Cl)c1 | inactive
17 | CO/N=C(/C(=O)OC)c1ccccc1COc1ccccc1C | inactive
18 | Cl/C=C\C[N+]12CN3CN(CN(C3)C1)C2 | inactive
19 | O=S(=O)(O)C(F)(F)C(F)(F)C(F)(F)C(F)(F)F | inactive
20 | C[C@]12CC[C@H]3[C@@H](CCC4=CC(=O)CC[C@@H]43)[C@@H]1CC[C@@H]2OC(=O)CCC1CCCCC1 | inactive
21 | CC1CC(CC2CCC(N)C(C)C2)CCC1N (stereo not drawn) | inactive
22 | CCCC(Cn1cncn1)c1ccc(Cl)cc1Cl (stereo not drawn) | inactive
23 | ClCc1cccc(Cl)c1 | inactive
24 | O=C(CBr)Nc1ccc(Cl)cc1C(=O)c1ccccc1F | inactive
25 | COc1ccc(-c2ccccc2)cc1NNC(=O)OC(C)C | inactive
26 | O=C(O)C(F)(F)C(F)(F)C(F)(F)C(F)(F)C(F)(F)C(F)(F)C(F)(F)C(F)(F)C(F)(F)F | inactive
27 | O=C(N[C@H](c1ccccc1)[C@@H]1CN2CCC1CC2)c1c(Cl)ccc(C(F)(F)F)c1Cl | inactive
28 | Sc1ccccc1Cl | inactive
